This is one part of a sample in which hits are shown more often than they occur.
A350 fluor = compounds fluorescent in Alexa 350 spectral region; Compound autofluorescence, 340/450 nm, Alexa 350 dye-equivalents; hits give high values; max dye-equivalent concentration, M; hit rate 11% among 59,000; AID 590
GBA mod = modulators of human glucocerebrosidase; hit rate 1.1% among 48,000; purified enzyme, resorufin glucoside fluorescence (screen aimed at inhibitors), 20 min; P04062; AID 360; Potency, µM; in the data active = potency below about 15 µM; inconclusive = mostly about 16 µM to 33 µM;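 note: potency is the fitted concentration of half-maximal effect; the screen sought inhibitors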
Target sequence (P04062 whole entry, looked up): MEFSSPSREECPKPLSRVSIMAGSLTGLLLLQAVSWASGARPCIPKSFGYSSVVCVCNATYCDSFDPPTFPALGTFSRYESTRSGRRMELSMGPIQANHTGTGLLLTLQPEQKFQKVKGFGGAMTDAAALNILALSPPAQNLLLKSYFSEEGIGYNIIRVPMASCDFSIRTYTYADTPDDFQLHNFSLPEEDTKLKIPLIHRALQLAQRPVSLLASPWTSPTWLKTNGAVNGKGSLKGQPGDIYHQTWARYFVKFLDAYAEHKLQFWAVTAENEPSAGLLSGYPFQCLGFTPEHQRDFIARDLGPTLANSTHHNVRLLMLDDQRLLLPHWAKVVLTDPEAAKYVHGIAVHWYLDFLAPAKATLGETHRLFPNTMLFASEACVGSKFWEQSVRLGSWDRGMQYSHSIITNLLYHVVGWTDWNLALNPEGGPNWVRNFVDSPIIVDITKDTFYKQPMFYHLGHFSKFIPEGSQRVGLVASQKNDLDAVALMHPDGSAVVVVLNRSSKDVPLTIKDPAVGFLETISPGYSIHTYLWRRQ
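Wild-type enzyme at 0.2 nM final in 50mM citric acid/KH2PO4, 10mM sodium taurocholate, 0.01% tween-20, pH 5.9, with resorufin beta-D-glucopyranoside at 30 uM final. Compounds titrated, 20 min at RT, red fluorescence read; AC50 from titration.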
A647 autofl = A647 region autofluorescence; 59,000 tested, under 10 active; Compound fluorescence, A647 channel (570/671 nm), Tris buffer; max dye-equivalent concentration, M; call rule not given here;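 note: values scaled relative to a standard on each plate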
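Compound fluorescence was measured in 100 mM Tris buffer, pH 8.0, after 15 min at room temperature, using 570 nm excitation and 671 nm emission filters. Signal was normalized to a per-plate Alexa 647 standard curve and expressed as dye-equivalent concentration at each compound concentration.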
4MU fluor = compounds fluorescent in 4-MU spectral region. max dye-equivalent concentration, M. hit rate 11% among 59,000. compound autofluorescence, 340/450 nm, 4-MU equivalents; hits give high values
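Compounds in 100 mM Tris, pH 8.0, incubated 15 min at room temperature, then fluorescence read at 340 nm excitation/450 nm emission. Signal converted to 4-MU dye-equivalent concentration using an on-plate six-point 4-MU standard curve.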
AID923 = qHTS Assay for Allosteric/Competitive Inhibitors of Caspase-1: Spectroscopic Profiling in AFC Spectral Region. compound fluorescence, AFC spectral region (405/520 nm). Potency, µM (highest dose often 57.5 µM), inactives show at the top dose fluorescence increase, hits mostly activators. hit rate 1.1% among 75,000. AID 923, 2007; active = well fitted activation curve with a large enough effect; inconclusive = small, poorly fitted or top-dose-only effect; note: potency is the fitted concentration of half-maximal effect; 0% is about no effect
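Titrations up to 57 uM read every 20 sec for 3 min (405/520 nm) with 50 nM caspase 1 and 5 uM Ac-WEHD-AFC, pH 7.5 HEPES buffer. Fluorescence-vs-time intercept gave baseline, scaled against on-plate AFC standard.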
* hit, by the source's call; i = inactive; ? = inconclusive; / = no result given; ! = not confirmed by another sample; [ ] = dose if it differs, or a comment. Cut-off read from the data, not from the text of the source, unless noted: active = max dye-equivalent concentration above about 10 nM; inconclusive = mostly about 1.1 nM to 9.6 nM; inactive = weaker than that.

SMILES | A350 fluor | GBA mod | A647 autofl | 4MU fluor | AID923
c1ccc(CCc2cccnc2)nc1 | i | / | 1.5e-08 | i | 4%[11.5 µM]
COc1ccc(CCNC(=O)CN(c2ccccc2OC)S(C)(=O)=O)cc1OC | / | / | / | / | 0%
COc1ccc(C#CC2C=CC(OC(C)=O)C(COC(C)=O)O2)cc1 (stereo not drawn) | / | / | / | / | 0%[11.5 µM]
CCOc1ccccc1/C=C(\C#N)C(N)=O | ? | / | 1e-09 | i | -2%[11.5 µM]
CCC(Sc1ncccc1C(=O)OCCN1CCCC1=O)C(=O)NCc1ccco1 (stereo not drawn) | 1.9e-08M* | >77 | 1e-09 | 1.5e-08M* | 1%
COc1ccc(NC(=O)c2oc3ccccc3c2NC(=O)C(C)(C)C)cc1 | i | / | 2.7e-08 | i | 1%
NC(=O)C1CCN(c2nc(-c3ccccc3)nc3ccccc23)CC1 | i | >77 | 1.7e-08 | i | 0%
N#Cc1c(C(F)(F)F)cc(-c2ccco2)nc1SCc1ccncc1 | 4.6e-07M* | >77 | 1.8e-08 | 6.9e-07M* | 6%
COc1cc(S(=O)(=O)NCc2ccc3c(c2)OCO3)ccc1Cl | / | / | / | / | -1%
COc1ccc(CN/C(C)=C(/C#N)C(N)=O)cc1OC | 1.7e-08M* | >77 | 3.8e-08 | 1.3e-08M* | 0%
O=c1cc(CF)[nH]c(=S)[nH]1 | i | / | 1e-09 | i | 1%[11.5 µM]
Cc1cc2ccc(=O)oc2cc1OC[C@@H](O)C(C)(C)O | 4.8e-06M* | / | 8.2e-09 | 4.5e-06M* | -1%
CCOc1ccc(NC(=O)c2oc3ccccc3c2NC(=O)C(C)C)cc1 | 1.4e-08M* | >77 | 2.4e-09 | 1.1e-08M* | 3%
C=CCOC(=O)C(C(C)=O)C(NC(=O)OC)c1cccc(C)c1 (stereo not drawn) | / | / | / | / | 1%[11.5 µM]
COc1ccc(NC(=O)c2oc3ccccc3c2NC(=O)C2CC2)cc1 | 1.1e-07M* | / | 2.6e-08 | 4.9e-08M* | 2%
COc1ccc(CNC(=O)NCc2ccc(OC)c(OC)c2)cc1OC | i | >77 | 1e-09 | i | -1%
COc1ccc(C(=O)Nc2oc(-c3ccccc3)c(-c3ccccc3)c2C#N)cc1OC | 3.4e-08M* | >77 | 1e-09 | 2.9e-08M* | 2%
N#Cc1cc2c(nc1SCc1ccncc1)CCC2 | ? | >77 | 8.1e-08 | ? | -1%
CCOC(=O)NC(=O)CSc1nc(C)cc(C(F)(F)F)c1C#N | i | >77 | 1e-09 | i | 2%
COC(=O)CN1C(=O)CC(C)(C)Sc2ccccc21 | / | / | / | / | -2%
Cc1ccc2cc(C#N)c(N3CCCC3)nc2c1C | 3.2e-07M* | ? | 3.7e-08 | 2.6e-07M* | 20%
O=C(O)c1ccc(SSc2ccc(C(=O)O)cn2)nc1 | i | / | 3.5e-08 | i | 0%[11.5 µM]
CNc1nc(-c2ccc(N(C)C)cc2)nc2ccccc12 | ? | / | 1e-09 | i | 2%
Fc1ccc2c(Cl)c(-c3nnc(-c4cccs4)o3)sc2c1 | 2e-07M* | >77 | 1e-09 | 2e-07M* | 0%
NC(=O)C1CCN(c2nc(-c3ccccc3)nc3c2oc2ccccc23)CC1 | i | 8.3* | 1e-09 | i | 3%
SMILES | A350 fluor | GBA mod | A647 autofl | 4MU fluor | AID923
CN1[C@@H]2CC[C@H]1CC(OC(=O)[C@@H](CO)c1ccccc1)C2 (stereo partly drawn) | 5.1e-08M*! | / | 3.9e-09 | 5.4e-08M*! | 4%[25.7 µM]
Cc1coc(NC(=O)CSc2nc(-c3ccncc3)cc(C(F)(F)F)c2C#N)n1 | 5.8e-08M* | >77 | 4.9e-09 | 7.2e-08M* | 3%
COc1ccc(CCNC(=O)CN(c2ccccc2OC)S(C)(=O)=O)cc1 | 9.9e-08M* | >77 | 2.7e-09 | 1.1e-07M* | 5%
C[N+](C)(C)CC(=O)N/N=C\c1c(O)ccc2ccccc12 | i | / | 1.5e-08 | i | 20%[11.5 µM]
Cc1cccc(CNc2ncnc3ccc(-c4ccccc4C#N)cc23)c1 | i | / | 6.2e-09 | i | 2%
N#CC1=C(N)SC(N)=C(C#N)C1c1ccnc2ccccc12 | ? | ? | 4.4e-08 | 3.6e-08M* | 17%
O=C(CSc1ncn[nH]1)NCCOc1ccccc1 | / | / | / | / | 1%
CN(C)c1ncc(C(=O)O)cn1 | 1.3e-08M* | >77 | 3.9e-08 | ? | 2%
Cc1cc2n(n1)C(c1sccc1C)Nc1c(C)cccc1-2 (stereo not drawn) | 2.4e-08M* | >77 | 2e-09 | 1.8e-08M* | 0%
Cc1ccsc1C1C(C(=O)O)c2ccccc2C(=O)N1C (stereo not drawn) | i | >77 | 1.4e-08 | i | 0%
N#Cc1c(C(F)(F)F)cc(-c2ccco2)nc1SCc1ccccn1 | 4e-07M* | >77 | 1e-09 | 2.9e-07M* | 10%
CC(=O)OC[C@@H]1O[C@H](C/C=N\O[C@@H](C)c2cc(-c3c(C)cc(C)cc3C)no2)C=C[C@@H]1OC(C)=O | / | / | / | / | 2%[11.5 µM]
O=C(c1cccc(F)c1)N1CCC2(CC1)CN(c1ccc(-c3ccccc3)cc1)C2 | i | / | 1.5e-08 | i | 0%
COCCCNC(CC(=O)Nc1ccc(OC)cc1OC)C(=O)O (stereo not drawn) | 2.9e-08M* | >77 | 4.2e-08 | 2.8e-08M* | 3%
C/C(CCN1CCc2nc(-c3ccccc3)c(-c3ccccc3)cc2C1)=N\OC[C@@H](O)[C@@H]1O[C@@H]2OC(C)(C)O[C@@H]2[C@H]1O | / | / | / | / | 1%[11.5 µM]
CC1(C)CC(=O)N(CC(=O)O)c2ccccc2S1 | 4.3e-08M* | >77 | 2.1e-09 | 3.3e-08M* | -1%
O=C(CSCc1n[nH]c(=O)[nH]1)NCCOc1cccc(Oc2ccccc2)c1 | 1.9e-07M* | >77 | 1e-09 | 1.7e-07M* | 10%
CCOC(=O)CCCCC1=CC2=CC(=O)C(C)(O)C(=O)C2=CO1 (stereo not drawn) | / | / | / | / | 2%[11.5 µM]
Cc1ccc(C2C(C#N)=C(N)SC(N)=C2C#N)c(C)c1 | ? | / | 1.9e-08 | ? | 5%
O=S(=O)(NCc1ccc2c(c1)OCO2)c1ccc2c(c1)oc1ccccc12 | 1.1e-08M* | >77 | 1e-09 | 1.1e-08M* | 0%
COC(=O)[C@@]1(Cc2ccc(OC)cc2)[C@H]2c3cc(C(=O)N(C)C)n(Cc4nc5ccccc5[nH]4)c3C[C@H]2CN1C(=O)c1ccccc1 | / | / | / | / | 1%
Cc1ccc2c(c1)-c1cc(C)nn1C(c1sccc1C)N2 (stereo not drawn) | 8.6e-08M* | / | 3.2e-08 | 8.9e-08M* | 5%
COc1cccc(NC(=O)c2oc3ccccc3c2NC(=O)C2CC2)c1 | ? | >77 | 2.5e-08 | ? | 0%
Cc1cc2n(n1)C(c1sccc1C)Nc1ccccc1-2 (stereo not drawn) | 1.2e-08M* | >77 | 1e-09 | ? | 0%
COc1ncc2ncc(=O)n(CCC#N)c2n1 | i | / | 1.9e-08 | i | 0%
CCOc1ccc(NC(=O)c2oc3ccccc3c2NC(=O)C2CC2)cc1 | 2.8e-08M* | >77 | 1e-09 | 2.6e-08M* | 2%
CCCCn1c(-c2ccccc2)nnc1-c1ccccc1 | 4.9e-08M* | >77 | 1e-09 | 4.8e-08M* | 2%
c1cncc(CNCc2cccnc2)c1 | i | / | 2e-08 | i | 0%[11.5 µM]
COC(=O)[C@@H]1CC[C@H](C)[C@@H](c2ccc(C)cc2)N1C(=O)c1ccc(/C=N\OC[C@@H](O)[C@H]2O[C@H]3OC(C)(C)O[C@H]3[C@@H]2O)cc1 | / | / | / | / | 1%[11.5 µM]
CCC(Sc1nc2cc(OC)c(OC)cc2c2nc(C)nn12)C(=O)NCc1ccco1 (stereo not drawn) | i | >77 | 2e-08 | i | -1%

Assay outcomes (PubChem BioAssay)
